# From PubChem BioAssay
# An excerpt weighted towards active compounds, which were near 19% of everything screened.
# DT40 TDP1 CPT = growth inhibition of DT40 Tdp1-/-;hTDP1 cells with camptothecin (screen for TDP1 inhibitors). chicken DT40 Tdp1-/-;hTDP1 cells + 20 nM CPT, ATP luminescence, 48 h. Potency, µM (top dose mostly 46.2 µM), without a hit: at the highest dose activity change, negative = growth inhibition, actives largely listed as inhibitors. 12% of 420,000 active. AID 686979; note: nearly all actives have a fitted effect of over 55% in size
#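 Chicken DT40 Tdp1-/- cells stably complemented with human TDP1 were seeded at 400 cells/well in medium containing 20 nM camptothecin, exposed to pin-transferred compounds, and grown at 37 °C for at least 48 hr. Viability was read as ATP luminescence.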
# VP16 counter = counter-screen for ROR gamma inhibitors: Gal4-VP16 reporter; Potency, µM (highest dose often 53.6 µM), without a hit: at the highest dose activity, negative = inhibition, usual class: inhibitors; Drosophila S2 Gal4-VP16 UAS-luciferase, luminescence, 20 h; 3.5% of 310,000 active;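 note: Gal4-VP16 expression switched on by copper sulfate through the metallothionein promoter; nearly all actives have a fitted effect of over 50% in size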
# TDP1 block = inhibitors of human tyrosyl-DNA phosphodiesterase TDP1; recombinant TDP1, AlphaScreen DNA substrate cleavage; Potency, µM (top dose mostly 130 µM), without a hit: at the top dose activity change, negative = inhibition, hits mostly inhibitors; 0.28% of 350,000 active; note: nearly all actives have a fitted effect of over 40% in size
# Target sequence (Q9NUW8 whole entry, looked up): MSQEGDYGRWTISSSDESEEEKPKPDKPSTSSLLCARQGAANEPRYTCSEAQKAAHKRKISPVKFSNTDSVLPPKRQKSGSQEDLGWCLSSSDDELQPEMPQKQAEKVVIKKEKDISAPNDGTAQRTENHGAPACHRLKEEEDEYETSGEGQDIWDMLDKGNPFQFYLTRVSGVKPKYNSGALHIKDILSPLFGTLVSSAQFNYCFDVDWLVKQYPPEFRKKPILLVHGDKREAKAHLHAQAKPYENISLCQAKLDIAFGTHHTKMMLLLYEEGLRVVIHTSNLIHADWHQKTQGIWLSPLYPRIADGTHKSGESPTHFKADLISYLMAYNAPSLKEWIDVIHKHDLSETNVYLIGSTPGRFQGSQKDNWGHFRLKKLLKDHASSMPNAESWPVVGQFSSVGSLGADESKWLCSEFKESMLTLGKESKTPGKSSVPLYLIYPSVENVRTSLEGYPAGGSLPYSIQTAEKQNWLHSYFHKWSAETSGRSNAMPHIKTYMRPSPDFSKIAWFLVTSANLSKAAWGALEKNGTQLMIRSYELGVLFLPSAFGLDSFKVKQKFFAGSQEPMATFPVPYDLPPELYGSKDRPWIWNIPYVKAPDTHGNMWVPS
#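 Recombinant E. coli-expressed Tdp1 (1 nM) preincubated with compound 15 min at RT, then 5'-biotin/3'-phosphotyrosine-FITC DNA substrate (15 nM) added for 5 min. AlphaScreen beads (10 ug/ml) added, 10 min RT; tyrosine-FITC cleavage read as signal loss.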
# RORgamma inh = blocks mouse ROR gamma transcriptional activity | P51450 | Drosophila S2 Gal4-RORgamma UAS-luciferase reporter, 20 h | Potency, µM (highest dose often 53.6 µM), inactives show top-dose activity change, negative = inhibition, actives largely listed as inhibitors | 5.4% of 310,000 active | AID 2551; note: nearly all actives have a fitted effect of over 60% in size
#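 Read-out: Photinus luciferase luminescence; inhibitors lower reporter signal. Insect Schneider cells with Gal4-ROR gamma fusion under metallothionein promoter, UAS reporter; 700 uM final copper sulfate induction, 20 hr, ambient temperature.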
# TDP1 cell noCPT = qHTS for Inhibitors of human tyrosyl-DNA phosphodiesterase 1 (TDP1): qHTS in cells in absence of CPT. Potency, µM (highest dose often 46.2 µM), inactives show top-dose activity change, negative = growth inhibition, most hits filed as inhibitors. DT40 Tdp1-/- hTDP1 cells, no CPT, ATP luminescence, 48 h. AID 686978, 2013. 15% of 420,000 active; note: nearly all actives have a fitted effect of over 55% in size
#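 Chicken DT40 Tdp1-/- cells complemented with human TDP1, screened without camptothecin (DMSO vehicle only), 400 cells/well. Compounds pin-transferred, cells incubated at 37 °C for at least 48 hr. Growth read as ATP-dependent luminescence (CellTiter-Glo, 30 min at RT).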
# An asterisk follows results filed as active; u = inconclusive; x = no result shown; [ ] = dose if it differs, or a comment. Calls come from the whole dose curve; as a rule, active = well fitted curve in the direction sought with a large enough effect; inconclusive = small, poorly fitted or top-dose-only effect, or another doubt; inactive = no such curve, though single readings can be large; an effect the other way counts as inactive or inconclusive. % is set by controls: 0 for no effect and ±100 for the full control effect; potency is the fitted concentration of half-maximal effect.
SMILES,DT40 TDP1 CPT,VP16 counter,TDP1 block,RORgamma inh,TDP1 cell noCPT
N#CC1=C(N)Oc2n[nH]c(-c3ccc(F)cc3)c2C1c1cccc(OC(=O)N2CCOCC2)c1 (centres undefined),-14.9%,21.3%,5.3%,2.7%,-24.4%
O=C(Cn1ncc2c3ccccc3n(Cc3ccccc3F)c2c1=O)NC1CC1,-7.5%,-3.2%,-0.9%,-21.7%,0.5%
COc1ccccc1NC(=S)N(CCN(C)C)C(C)c1ccncc1 (centres undefined),-8.5%,-15.4%,6.2%,-2.6%,-1.5%
CN(c1cccc(F)c1)c1cc2c(c3c1ccn3C)C1CCC2C1 (centres undefined),-4.0%,x,x,x,-24.4%
CCc1ccc(CN(Cc2ccco2)C(=O)COc2ccccc2Cl)cc1,u,x,-2.3%,x,23.1µM*
COc1ccccc1CNc1nc2ccccc2c2nc(-c3cccc(C)c3)nn12,-14.0%,x,2.0%,x,-8.7%
Cc1cc(C(=O)Nc2ccccc2-c2nc(CNC(=O)c3sc(C)nc3C)c(C)o2)c(C)o1,-8.6%[9.04 µM],x,x,x,-13.0%
CC(C)(C)c1ccc(C(=O)N2CCC(=O)N([C@H](COCc3ccc(Cl)cc3)Cc3ccccc3)CC2)cc1,x,-5.5%[40.7 µM],-3.1%[96 µM],4.4%[40.7 µM],x
CCCc1ccc(OCc2ccc(C(=O)NN)o2)c(OC)c1,5.7%,-0.6%,x,6.4%,23.1µM*
Cc1ccccc1C(=O)NCC(=O)c1ccccc1,1.6%,x,x,x,-8.5%
O=C(Cn1nc(C(=O)O)c2ccccc2c1=O)NCc1ccco1,25.9µM*,-2.7%,0.0%,7.2%,u
COc1ccc2cc(C(=O)C3CCCN(Cc4cnc(N5CCOCC5)s4)C3)ccc2c1 (centres undefined),u,-2.5%,2.5%,6.9%,18.4µM*
CS(=O)(=O)c1ccc(C(=O)Nc2ccccc2N2CCOCC2)c(Cl)c1,0.7%,3.3%,-1.6%,9.7%,-14.7%
FC(F)(F)c1ccccc1NC1=NCCC1,10.3%,5.1%,-2.6%,5.0%,-1.0%
CN(C(=O)c1ccccc1F)C(c1ccccc1)c1ccccc1,10.3µM*,17.8%,4.2%,43.9%,16.4µM*
Cc1nn(-c2nc3ccccc3[nH]2)c(N)c1-c1ccc(Cl)cc1,u,3.16µM*,9.5%,1.26µM*,16.4µM*
Cc1cccc(CCNC(=O)CCc2nnc(CCc3ccccc3)o2)n1,-5.7%,-8.3%,3.7%,1.8%,5.3%
N#Cc1c(N)nc2c(c1-c1ccc3c(c1)OCO3)CCCCCC2,-18.7%,-6.4%,1.0%,-8.9%,u
COc1ccc(CCNC(=O)C(C(=O)c2ccccc2)n2ccccc2=O)cc1OC (centres undefined),-19.6%,-9.2%,5.5%,-11.3%,5.8µM*
O=C(C(=O)N(Cc1ccccc1)Cc1ccccc1)c1c(-c2ccccc2)[nH]c2ccccc12,10.3µM*,x,x,x,20.6µM*
CCc1ccc(Cn2c(CNS(=O)(=O)c3ccc(C)c(C)c3)nc3cccnc32)cc1,u,x,6.6%,x,u
COc1ccc(N=c2scc(-c3ccc(S(=O)(=O)N4CCOCC4)cc3)n2CCCO)cc1,x,5.62µM*,7.3%,u,x
C/C(=N\NC(=O)C(=O)Nc1cccc(C(F)(F)F)c1)c1ccc(Cl)s1,u,-0.5%,6.8%,19.5%,u
CC1CC(C)CN(CC(O)COc2ccc3c(c2)CCC3)C1 (centres undefined),u,1.0%,2.4%,-3.9%,u
CN1OC[C@@H]2CN(C(=O)C(C)(C)C)[C@H](c3cccc(-c4ccccc4)c3)C[C@@H]21,-19.9%,x,x,x,-6.3%
SMILES,DT40 TDP1 CPT,VP16 counter,TDP1 block,RORgamma inh,TDP1 cell noCPT
CCOc1ccc(C(=O)Nc2ccc(C(=O)OCc3cc(=O)n4ccsc4n3)cc2)cc1,0.4%,x,1.2%,x,-12.9%
C[C@@H]1OC2C3=C(C(=O)[C@H]4O[C@@H]4[C@H]3O)[C@@H]1[C@H]1[C@H](C)OC=C3[C@H](O)[C@H]4O[C@H]4/C(=N\OCc4ccccc4)[C@@]321,x,7.5%[10 µM],1.6%[21 µM],32.1%[10 µM],x
CCCCSC(=S)N(C)C1CCS(=O)(=O)C1 (centres undefined),-1.4%,2.1%,-5.9%,u,u
COCCNC(=O)C1CCCN(Cc2cccc(Cl)c2)CC1 (centres undefined),-22.9%,x,x,x,-14.5%
O=C1/C(=C/c2ccccc2[N+](=O)[O-])COc2ccccc21,2.59µM*,u,2.6%,u,u
O=C(Nc1ccccc1C(=O)OCc1cc(=O)n2ccsc2n1)c1cccc(F)c1,18.4µM*,x,-1.2%,x,11.6µM*
COc1ccccc1OCCOCCOc1c(C)cc(C)cc1Br,u,-13.0%,-11.0%,24.0%,23.1µM*
O=C(COC(=O)c1ccc(OC(F)(F)F)cc1)Nc1ncccn1,20.6µM*,x,22.4µM*,x,16.8%
COc1ccc(C2C=C(c3ccc(Cl)cc3)Nc3nc(-c4ccc(Cl)cc4)nn32)cc1 (centres undefined),8.2µM*,x,x,x,4.61µM*
CCOCCCNC(=S)N1CCCN(c2nc3cc(C)ccc3cc2C#N)CC1,-9.0%,1.3%[10 µM],-2.6%,u,2.5%
COc1ccc(/C=c2\s/c(=C\C(=O)C(C)(C)C)[nH]c2=O)cc1O,14.6µM*,u,-0.6%,u,u
Cc1cccc(CN2CCN([C@H]3CS(=O)(=O)N[C@@H]3COCc3ccccc3)CC2)c1,18.4µM*,x,x,x,16.4µM*
O=c1ccc(-c2ccc(S(=O)(=O)Nc3ccccc3Cl)o2)n[nH]1,-0.4%,-10.4%,5.6%,6.7%,13.3%
O=C(/C=C/c1ccccc1[N+](=O)[O-])NCCN1C(=O)S/C(=C\c2ccc(F)cc2)C1=O,3.4%,u,7.2%,22.2%,-21.0%
C=CCn1c(-c2ccc(S(=O)(=O)N3CCOCC3)cc2)csc1=Nc1ccccc1,6.51µM*,14.1µM*,9.3%,-7.5%,6.51µM*
CCOC(=O)C1CCN(c2c(C(=O)c3ccccc3)cnc3ccc(CC)cc23)CC1,u,-4.9%,3.5%,1.2%,18.4µM*
O=C(O)c1ccc(S(=O)(=O)N2CCC(c3nc(-c4ccccc4Cl)no3)CC2)cc1,-10.5%,-4.7%,4.2%,-16.6%,-1.0%
Cc1ccc(C(=S)N2CCN(Cc3ccccc3)CC2)cc1,4.2%,-7.0%,2.6%,-31.8%,-11.6%
